Data reported in PMC7862700, “An all-to-all approach to the identification of sequence-specific readers for epigenetic DNA modifications on cytosine”.

Columns and labels:
Assay in all cases: DAPPL (digital affinity profiling via proximity ligation, sequencing); 10 mM Tris-HCl pH 7.5, 50 mM NaCl, 1 mM DTT, 4% glycerol, room temperature, 30 min; GST-TFs on glutathione beads, 16-mer random dsDNA library, 0.1% formaldehyde crosslink after washing; high values mean tight binding
FEV = molecular target: T1, FEV (Homo sapiens, UniProt Q99581 1-238); details: protein: recombinant; tags: N-terminal GST; dsDNA, one strand shown
T1 sequence: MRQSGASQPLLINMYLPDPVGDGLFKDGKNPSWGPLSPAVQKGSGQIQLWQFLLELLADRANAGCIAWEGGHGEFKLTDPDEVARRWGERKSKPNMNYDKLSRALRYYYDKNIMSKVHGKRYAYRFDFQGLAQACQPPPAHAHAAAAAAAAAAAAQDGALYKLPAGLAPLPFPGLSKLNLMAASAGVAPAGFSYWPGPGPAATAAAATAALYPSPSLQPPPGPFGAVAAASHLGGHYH
In short: (§1)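 Sequencing on an Illumina NextSeq500 followed washing, crosslinking with 0.1% formaldehyde, proximity ligation (BsaI/T4 ligase, 1 h, 37 °C) and PCR amplification of pools that had been incubated for 30 min at room temperature with 200 nmole of a random double-stranded 16-mer DNA library in Tris/NaCl/DTT/glycerol buffer. Each pool held DNA-barcoded human transcription factors, expressed in yeast as GST fusions and captured on glutathione beads, plus a tag-only sample. Binding signal is a hexamer's read frequency for a factor divided by its frequency in the tag-only sample.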

ETV5 = ETV5 (Homo sapiens, UniProt P41161 1-510); details: protein: recombinant; tags: N-terminal GST; dsDNA, one strand shown
ETV5, sequence (P41161 whole entry): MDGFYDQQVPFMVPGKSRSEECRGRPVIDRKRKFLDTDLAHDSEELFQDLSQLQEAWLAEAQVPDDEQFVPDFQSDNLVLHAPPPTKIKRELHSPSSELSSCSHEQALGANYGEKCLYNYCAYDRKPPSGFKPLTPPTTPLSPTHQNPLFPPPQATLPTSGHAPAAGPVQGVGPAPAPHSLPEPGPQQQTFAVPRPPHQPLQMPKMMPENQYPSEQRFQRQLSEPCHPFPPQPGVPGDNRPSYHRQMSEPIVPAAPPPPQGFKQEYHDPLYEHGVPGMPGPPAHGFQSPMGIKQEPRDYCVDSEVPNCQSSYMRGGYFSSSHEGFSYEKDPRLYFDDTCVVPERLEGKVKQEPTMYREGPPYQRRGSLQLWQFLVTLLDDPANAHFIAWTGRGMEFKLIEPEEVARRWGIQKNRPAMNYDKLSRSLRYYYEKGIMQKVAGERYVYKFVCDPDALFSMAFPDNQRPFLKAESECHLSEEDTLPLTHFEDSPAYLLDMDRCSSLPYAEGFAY
In short: as §1

HSF1 = HSF1 (Homo sapiens, UniProt Q00613 1-529); details: protein: recombinant; tags: N-terminal GST; chain copies: 3; dsDNA, one strand shown
HSF1, sequence (Q00613 whole entry): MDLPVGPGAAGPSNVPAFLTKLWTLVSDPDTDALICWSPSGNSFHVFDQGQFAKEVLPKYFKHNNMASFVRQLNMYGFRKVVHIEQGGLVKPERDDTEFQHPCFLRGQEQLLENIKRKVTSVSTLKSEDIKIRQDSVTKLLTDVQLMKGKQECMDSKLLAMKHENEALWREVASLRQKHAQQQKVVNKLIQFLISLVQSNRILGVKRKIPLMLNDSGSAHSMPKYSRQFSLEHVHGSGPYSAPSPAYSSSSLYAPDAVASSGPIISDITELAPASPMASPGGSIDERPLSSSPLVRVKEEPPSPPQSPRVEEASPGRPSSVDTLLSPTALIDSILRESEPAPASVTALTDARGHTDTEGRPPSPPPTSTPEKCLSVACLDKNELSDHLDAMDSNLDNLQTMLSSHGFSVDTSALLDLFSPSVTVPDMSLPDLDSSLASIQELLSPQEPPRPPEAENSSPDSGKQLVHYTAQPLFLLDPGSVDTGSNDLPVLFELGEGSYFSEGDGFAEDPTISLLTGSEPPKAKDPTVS
In short: as §1

SPIC = molecular target: T2, SPIC (Homo sapiens, UniProt Q8N5J4 1-248); details: protein: recombinant; tags: N-terminal GST; dsDNA, one strand shown
T2 sequence: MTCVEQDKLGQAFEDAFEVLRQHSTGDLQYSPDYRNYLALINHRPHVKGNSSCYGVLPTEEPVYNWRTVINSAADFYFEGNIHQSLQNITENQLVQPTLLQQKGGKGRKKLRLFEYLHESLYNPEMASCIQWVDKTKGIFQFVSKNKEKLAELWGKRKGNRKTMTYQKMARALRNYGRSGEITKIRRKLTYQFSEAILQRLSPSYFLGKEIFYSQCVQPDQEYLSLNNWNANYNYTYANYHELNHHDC
In short: as §1

ELF4 = ELF4 (Homo sapiens, UniProt Q99607 1-663); details: protein: recombinant; tags: N-terminal GST; dsDNA, one strand shown
ELF4, sequence (Q99607 whole entry): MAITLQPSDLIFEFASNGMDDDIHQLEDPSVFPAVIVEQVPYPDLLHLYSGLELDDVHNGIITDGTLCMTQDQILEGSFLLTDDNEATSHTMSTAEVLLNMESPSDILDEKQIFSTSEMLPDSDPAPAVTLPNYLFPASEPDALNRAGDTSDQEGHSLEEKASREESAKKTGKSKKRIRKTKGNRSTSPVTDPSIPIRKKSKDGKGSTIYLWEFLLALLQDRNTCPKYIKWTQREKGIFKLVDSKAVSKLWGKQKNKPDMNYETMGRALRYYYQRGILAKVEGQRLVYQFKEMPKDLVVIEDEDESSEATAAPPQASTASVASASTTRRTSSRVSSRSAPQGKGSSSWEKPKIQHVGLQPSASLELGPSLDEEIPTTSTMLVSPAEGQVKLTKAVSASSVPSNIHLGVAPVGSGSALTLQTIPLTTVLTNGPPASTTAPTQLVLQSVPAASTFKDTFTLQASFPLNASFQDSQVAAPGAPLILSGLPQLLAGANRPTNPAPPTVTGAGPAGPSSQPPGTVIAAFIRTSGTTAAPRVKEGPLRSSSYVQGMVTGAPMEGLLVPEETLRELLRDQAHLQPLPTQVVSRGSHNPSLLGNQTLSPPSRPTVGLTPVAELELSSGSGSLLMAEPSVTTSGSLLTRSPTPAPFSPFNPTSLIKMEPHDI
In short: as §1

ELK4 = molecular target: T3, ELK4 (Homo sapiens, UniProt P28324-2 1-405); details: protein: recombinant; tags: N-terminal GST; dsDNA, one strand shown
T3 sequence: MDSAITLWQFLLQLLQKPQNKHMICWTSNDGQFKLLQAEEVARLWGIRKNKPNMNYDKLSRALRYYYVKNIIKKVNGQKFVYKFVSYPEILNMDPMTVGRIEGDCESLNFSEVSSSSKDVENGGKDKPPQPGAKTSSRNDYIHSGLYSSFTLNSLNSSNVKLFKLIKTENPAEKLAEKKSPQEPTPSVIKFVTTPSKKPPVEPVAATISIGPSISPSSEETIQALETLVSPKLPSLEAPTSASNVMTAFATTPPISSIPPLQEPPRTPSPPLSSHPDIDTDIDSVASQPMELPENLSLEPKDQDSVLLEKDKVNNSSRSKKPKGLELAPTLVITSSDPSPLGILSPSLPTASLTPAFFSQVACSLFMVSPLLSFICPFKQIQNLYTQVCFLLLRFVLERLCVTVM
In short: as §1

ETV2 = molecular target: T4, ETV2 (Homo sapiens, UniProt O00321 1-342); details: protein: recombinant; tags: N-terminal GST; dsDNA, one strand shown
T4 sequence: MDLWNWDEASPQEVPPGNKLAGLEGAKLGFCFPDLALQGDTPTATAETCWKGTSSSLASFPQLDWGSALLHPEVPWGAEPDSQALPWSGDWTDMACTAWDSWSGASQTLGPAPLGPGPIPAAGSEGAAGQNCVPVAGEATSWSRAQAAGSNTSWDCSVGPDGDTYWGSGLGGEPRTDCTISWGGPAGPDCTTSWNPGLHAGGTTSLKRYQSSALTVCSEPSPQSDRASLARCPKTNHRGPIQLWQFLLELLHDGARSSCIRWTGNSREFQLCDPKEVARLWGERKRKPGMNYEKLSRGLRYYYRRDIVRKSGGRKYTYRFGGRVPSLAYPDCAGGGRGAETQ
In short: as §1

ELF3 = molecular target: T5, ELF3 (Homo sapiens, UniProt P78545 1-371); details: protein: recombinant; tags: N-terminal GST; dsDNA, one strand shown
T5 sequence: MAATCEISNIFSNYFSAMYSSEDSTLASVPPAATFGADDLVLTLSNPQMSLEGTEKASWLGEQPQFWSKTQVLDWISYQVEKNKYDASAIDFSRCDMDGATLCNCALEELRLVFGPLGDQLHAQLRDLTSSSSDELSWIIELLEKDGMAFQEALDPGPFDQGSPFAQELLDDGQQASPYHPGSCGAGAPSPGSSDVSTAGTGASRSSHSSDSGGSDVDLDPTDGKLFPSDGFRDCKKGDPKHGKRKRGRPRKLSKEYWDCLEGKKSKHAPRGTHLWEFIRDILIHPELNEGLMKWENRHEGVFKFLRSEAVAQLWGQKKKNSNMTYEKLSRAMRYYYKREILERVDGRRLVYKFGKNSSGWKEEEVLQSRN
In short: as §1

CRX = CRX (Homo sapiens, UniProt O43186 1-299); details: protein: recombinant; tags: N-terminal GST; dsDNA, one strand shown
CRX, sequence (O43186 whole entry): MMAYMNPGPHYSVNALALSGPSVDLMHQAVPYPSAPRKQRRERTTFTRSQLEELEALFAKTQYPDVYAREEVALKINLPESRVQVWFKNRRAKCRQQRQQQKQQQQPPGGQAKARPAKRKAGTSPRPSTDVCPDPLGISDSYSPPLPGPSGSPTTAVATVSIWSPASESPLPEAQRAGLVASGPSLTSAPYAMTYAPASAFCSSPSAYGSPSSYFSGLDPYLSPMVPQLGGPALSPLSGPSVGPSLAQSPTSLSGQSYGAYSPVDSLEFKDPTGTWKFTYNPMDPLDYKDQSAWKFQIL
In short: as §1

ETV1 = ETV1 (Homo sapiens, UniProt P50549 1-477); details: protein: recombinant; tags: N-terminal GST; dsDNA, one strand shown
ETV1, sequence (P50549 whole entry): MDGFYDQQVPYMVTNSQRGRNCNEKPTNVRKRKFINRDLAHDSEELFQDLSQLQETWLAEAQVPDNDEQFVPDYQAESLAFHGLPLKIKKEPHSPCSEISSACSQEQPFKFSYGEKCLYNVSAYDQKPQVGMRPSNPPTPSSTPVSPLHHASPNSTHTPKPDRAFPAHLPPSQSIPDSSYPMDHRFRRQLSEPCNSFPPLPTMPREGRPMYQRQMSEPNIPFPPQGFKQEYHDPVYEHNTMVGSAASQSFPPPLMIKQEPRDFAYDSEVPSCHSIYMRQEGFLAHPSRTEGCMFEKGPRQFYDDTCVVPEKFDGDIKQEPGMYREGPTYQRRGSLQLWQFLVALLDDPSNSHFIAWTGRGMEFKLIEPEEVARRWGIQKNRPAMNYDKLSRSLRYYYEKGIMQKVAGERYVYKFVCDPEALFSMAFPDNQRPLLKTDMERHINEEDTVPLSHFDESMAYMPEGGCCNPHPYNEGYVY
In short: as §1

ERF = molecular target: T6, ERF (Homo sapiens, UniProt P50548 1-548); details: protein: recombinant; tags: N-terminal GST; dsDNA, one strand shown
T6 sequence: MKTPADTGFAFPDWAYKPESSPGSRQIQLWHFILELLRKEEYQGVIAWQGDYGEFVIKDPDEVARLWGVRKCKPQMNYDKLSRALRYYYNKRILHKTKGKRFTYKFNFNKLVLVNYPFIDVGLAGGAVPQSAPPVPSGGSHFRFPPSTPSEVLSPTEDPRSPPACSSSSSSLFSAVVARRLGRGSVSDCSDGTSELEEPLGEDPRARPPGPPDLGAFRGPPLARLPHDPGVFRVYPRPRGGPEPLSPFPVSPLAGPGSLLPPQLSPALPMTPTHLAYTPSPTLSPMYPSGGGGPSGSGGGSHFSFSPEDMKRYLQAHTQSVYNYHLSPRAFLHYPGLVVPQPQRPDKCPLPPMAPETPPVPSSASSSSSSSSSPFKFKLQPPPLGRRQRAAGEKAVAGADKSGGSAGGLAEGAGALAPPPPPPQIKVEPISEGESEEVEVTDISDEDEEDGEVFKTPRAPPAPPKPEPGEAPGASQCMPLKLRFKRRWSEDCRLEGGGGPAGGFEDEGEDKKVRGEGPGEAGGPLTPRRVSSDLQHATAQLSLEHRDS
In short: as §1

ETV3L = molecular target: T7, ETV3L (Homo sapiens, UniProt Q6ZN32 1-361); details: protein: recombinant; tags: N-terminal GST; dsDNA, one strand shown
T7 sequence: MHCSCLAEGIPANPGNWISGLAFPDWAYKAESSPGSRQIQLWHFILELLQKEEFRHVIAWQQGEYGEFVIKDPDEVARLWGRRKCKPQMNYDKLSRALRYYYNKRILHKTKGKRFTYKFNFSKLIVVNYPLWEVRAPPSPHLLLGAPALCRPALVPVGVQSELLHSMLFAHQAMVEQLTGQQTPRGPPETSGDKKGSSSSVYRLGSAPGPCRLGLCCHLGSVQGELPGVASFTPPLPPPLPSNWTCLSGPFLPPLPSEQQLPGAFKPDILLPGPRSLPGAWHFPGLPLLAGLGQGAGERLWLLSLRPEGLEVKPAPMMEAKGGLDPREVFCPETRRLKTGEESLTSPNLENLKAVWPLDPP
In short: as §1

ETS2 = molecular target: T8, ETS2 (Homo sapiens, UniProt P15036 1-469); details: protein: recombinant; tags: N-terminal GST; dsDNA, one strand shown
T8 sequence: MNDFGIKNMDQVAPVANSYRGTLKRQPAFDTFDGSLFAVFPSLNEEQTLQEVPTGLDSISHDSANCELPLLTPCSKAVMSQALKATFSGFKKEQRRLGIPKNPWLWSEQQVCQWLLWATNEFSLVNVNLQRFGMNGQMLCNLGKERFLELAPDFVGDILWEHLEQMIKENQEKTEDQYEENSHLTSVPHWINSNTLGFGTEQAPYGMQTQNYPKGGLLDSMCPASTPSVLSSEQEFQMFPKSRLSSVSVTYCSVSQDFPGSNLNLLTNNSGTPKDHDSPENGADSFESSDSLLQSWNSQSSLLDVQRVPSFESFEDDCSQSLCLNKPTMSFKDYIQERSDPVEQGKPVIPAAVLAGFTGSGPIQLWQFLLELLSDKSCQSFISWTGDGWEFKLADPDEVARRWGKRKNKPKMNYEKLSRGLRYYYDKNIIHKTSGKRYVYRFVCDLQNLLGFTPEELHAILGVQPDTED
In short: as §1

SPDEF = molecular target: T9, SPDEF (Homo sapiens, UniProt O95238 1-335); details: protein: recombinant; tags: N-terminal GST; dsDNA, one strand shown
T9 sequence: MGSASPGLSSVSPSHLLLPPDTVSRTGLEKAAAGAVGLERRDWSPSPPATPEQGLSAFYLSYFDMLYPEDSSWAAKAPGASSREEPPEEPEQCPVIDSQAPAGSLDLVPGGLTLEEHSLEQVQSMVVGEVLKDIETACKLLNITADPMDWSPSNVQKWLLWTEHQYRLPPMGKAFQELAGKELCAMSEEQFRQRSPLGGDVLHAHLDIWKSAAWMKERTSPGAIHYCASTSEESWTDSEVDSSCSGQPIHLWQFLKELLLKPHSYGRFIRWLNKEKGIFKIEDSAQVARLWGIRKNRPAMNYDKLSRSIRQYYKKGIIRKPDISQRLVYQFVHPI
In short: as §1

ETV7 = molecular target: T10, ETV7 (Homo sapiens, UniProt Q9Y603 1-341); details: protein: recombinant; tags: N-terminal GST; dsDNA, one strand shown
T10 sequence: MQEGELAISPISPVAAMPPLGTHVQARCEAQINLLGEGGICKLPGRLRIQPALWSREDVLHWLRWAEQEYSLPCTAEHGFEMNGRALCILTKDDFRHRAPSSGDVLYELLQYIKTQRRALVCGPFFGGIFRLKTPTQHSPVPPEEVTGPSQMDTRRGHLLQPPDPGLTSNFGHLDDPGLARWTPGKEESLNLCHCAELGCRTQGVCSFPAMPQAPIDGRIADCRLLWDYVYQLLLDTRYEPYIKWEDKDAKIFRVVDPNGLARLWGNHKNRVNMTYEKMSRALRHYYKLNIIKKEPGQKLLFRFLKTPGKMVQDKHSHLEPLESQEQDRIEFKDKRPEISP
In short: as §1

ELF5 = molecular target: T11, ELF5 (Homo sapiens, UniProt Q9UKW6-2 1-255); details: protein: recombinant; tags: N-terminal GST; dsDNA, one strand shown
T11 sequence: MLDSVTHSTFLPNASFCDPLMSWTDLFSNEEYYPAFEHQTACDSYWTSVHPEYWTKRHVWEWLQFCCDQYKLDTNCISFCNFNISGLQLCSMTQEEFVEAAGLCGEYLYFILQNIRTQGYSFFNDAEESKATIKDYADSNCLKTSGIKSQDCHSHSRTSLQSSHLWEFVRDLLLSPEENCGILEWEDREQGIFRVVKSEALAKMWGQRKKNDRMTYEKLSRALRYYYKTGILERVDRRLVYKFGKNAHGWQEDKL
In short: as §1

ETV3 = molecular target: T12, ETV3 (Homo sapiens, UniProt P41162-2 1-143); details: protein: recombinant; tags: N-terminal GST; dsDNA, one strand shown
T12 sequence: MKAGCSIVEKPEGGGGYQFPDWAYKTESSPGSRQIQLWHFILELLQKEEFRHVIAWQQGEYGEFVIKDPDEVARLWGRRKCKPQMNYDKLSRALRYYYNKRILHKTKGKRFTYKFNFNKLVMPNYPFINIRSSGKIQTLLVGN
In short: as §1

ETV6 = ETV6 (Homo sapiens, UniProt P41212 1-452); details: protein: recombinant; tags: N-terminal GST; dsDNA, one strand shown
ETV6, sequence (P41212 whole entry): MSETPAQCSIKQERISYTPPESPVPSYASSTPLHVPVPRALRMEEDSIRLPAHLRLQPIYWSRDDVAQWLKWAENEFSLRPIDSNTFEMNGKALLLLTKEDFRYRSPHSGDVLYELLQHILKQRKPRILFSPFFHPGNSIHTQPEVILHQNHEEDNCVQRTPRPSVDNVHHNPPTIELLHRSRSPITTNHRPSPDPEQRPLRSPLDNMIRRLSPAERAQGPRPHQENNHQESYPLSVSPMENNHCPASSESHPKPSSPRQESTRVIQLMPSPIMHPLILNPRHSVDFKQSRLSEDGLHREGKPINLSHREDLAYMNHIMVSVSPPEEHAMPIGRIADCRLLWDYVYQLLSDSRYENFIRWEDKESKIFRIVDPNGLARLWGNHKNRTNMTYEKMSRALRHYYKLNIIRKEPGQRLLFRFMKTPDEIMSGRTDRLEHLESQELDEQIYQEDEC
In short: as §1

Sequence	binding signal (FEV)	binding signal (ETV5)	binding signal (HSF1)	binding signal (SPIC)	binding signal (ELF4)	binding signal (ELK4)	binding signal (ETV2)	binding signal (ELF3)	binding signal (CRX)	binding signal (ETV1)	binding signal (ERF)	binding signal (ETV3L)	binding signal (ETS2)	binding signal (SPDEF)	binding signal (ETV7)	binding signal (ELF5)	binding signal (ETV3)	binding signal (ETV6)
ATTCCT	1.34 fold enrichment (6-mer frequency, TF over GST control)	1.39 fold enrichment (6-mer frequency, TF over GST control)	1.57 fold enrichment (6-mer frequency, TF over GST control)	1.27 fold enrichment (6-mer frequency, TF over GST control)	1.39 fold enrichment (6-mer frequency, TF over GST control)	1.22 fold enrichment (6-mer frequency, TF over GST control)	1.45 fold enrichment (6-mer frequency, TF over GST control)	1.2 fold enrichment (6-mer frequency, TF over GST control)	1.33 fold enrichment (6-mer frequency, TF over GST control)	1.28 fold enrichment (6-mer frequency, TF over GST control)	1.2 fold enrichment (6-mer frequency, TF over GST control)	1.32 fold enrichment (6-mer frequency, TF over GST control)	1.39 fold enrichment (6-mer frequency, TF over GST control)	1.32 fold enrichment (6-mer frequency, TF over GST control)	1.39 fold enrichment (6-mer frequency, TF over GST control)	1.68 fold enrichment (6-mer frequency, TF over GST control)	1.47 fold enrichment (6-mer frequency, TF over GST control)	1.35 fold enrichment (6-mer frequency, TF over GST control)
CTAACA	1.2 fold enrichment (6-mer frequency, TF over GST control)	1.26 fold enrichment (6-mer frequency, TF over GST control)	1.08 fold enrichment (6-mer frequency, TF over GST control)	1.26 fold enrichment (6-mer frequency, TF over GST control)	1.2 fold enrichment (6-mer frequency, TF over GST control)	1.17 fold enrichment (6-mer frequency, TF over GST control)	1.21 fold enrichment (6-mer frequency, TF over GST control)	1.28 fold enrichment (6-mer frequency, TF over GST control)	1.2 fold enrichment (6-mer frequency, TF over GST control)	1.15 fold enrichment (6-mer frequency, TF over GST control)	1.29 fold enrichment (6-mer frequency, TF over GST control)	1.22 fold enrichment (6-mer frequency, TF over GST control)	1.21 fold enrichment (6-mer frequency, TF over GST control)	1.29 fold enrichment (6-mer frequency, TF over GST control)	1.16 fold enrichment (6-mer frequency, TF over GST control)	1.15 fold enrichment (6-mer frequency, TF over GST control)	1.14 fold enrichment (6-mer frequency, TF over GST control)	1.18 fold enrichment (6-mer frequency, TF over GST control)
